biological target: TUBA8; assay: pooled miR-30 sensor sort-seq; sequence = guide strand; conditions: shRNA
Note: reference of the scale not given here.

Sequence	sensor-assay potency score (higher = more potent)
TCGCACTTCACCATCTGGCTGT	-0.0578
TTTCTTCTTCAAACGAATCAGT	-0.469
TACATGAGGTCGAACTTGTGGT	-0.814
AATAGCGACATTCACATCCTTG	-0.744
TCGAACTTGTGGTCGAGGCGGG	-0.697
TCATCATCGTTGATCTTGCTAG	-0.473
TTTCTTGCCATAATCCAGGGAG	-0.376
TTGAGGACACAATCTGACTGAT	-0.409
TTGATCTTGCTAGCTTGAGCAT	-0.893
TTGAGGTTGGTATAGGTAGGGC	-0.964
TGATCTTGCTAGCTTGAGCATC	-1.14
ATTGAGGACACAATCTGACTGA	0.101

biological target: TUBAL3; assay: as above; conditions: shRNA

Sequence	sensor-assay potency score (higher = more potent)
TAAGGTACCAGGTTGGTCTGGA	0.512
TAGTGTGGAACCTAGAGTCTTG	-0.173
TTAAGAGAGACGTAAACCCTGA	-0.309

— the OligoGym collection
